{
  "source": "paper PMC4552634",
  "about": "“A New Set of Chemical Starting Points with Plasmodium falciparum Transmission-Blocking Potential for Antimalarial Drug Discovery” (PLoS ONE, 2015)",
  "note": "In all, about 13,000 compounds went through this assay and about 3,200 (25%) showed an effect of 50% or more. The list shows a part of the results.",
  "data": [
    {"test_system": "P. falciparum stage V gametocytes", "parameters": "BacTiter-Glo ATP luminescence viability of purified stage V gametocytes in 384-well plates, per cent inhibition versus DMSO", "conditions": "48 h, 5 µM; inhibitor", "units": {"% Inhibition": "%"}, "values": [
      {"smiles": "Cc1cc(N(C)C2CCN(C)C2)nc(Nc2ccccc2Cl)n1", "note": "(centres unmarked) [TCMDC-137007]", "% Inhibition": 12.36},
      {"smiles": "CCCc1cc(NC2CCN(C)CC2)nc(Nc2ccc(F)cc2)n1", "note": "[TCMDC-134004]", "% Inhibition": 57.16},
      {"smiles": "NC(N)=Nc1nc(-c2cccc(NC(=O)NCc3ccc(OC(F)(F)F)cc3)c2)cs1", "note": "[TCMDC-139556]", "% Inhibition": 86.49},
      {"smiles": "CC(C)CCN(Cc1cncn1Cc1cccc(C(F)(F)F)c1)C(=O)c1ccccc1C#N", "note": "[TCMDC-132457]", "% Inhibition": 14.87},
      {"smiles": "CN1CCN(CCCN(Cc2cccc(-c3ccc(CNCCc4ccccc4)cc3)c2)C(=O)Nc2ccccc2)CC1", "note": "[TCMDC-140595]", "% Inhibition": 97.36},
      {"smiles": "OC(CNc1ccnc(Nc2cccc(CCN3CCOCC3)c2)n1)c1ccccc1", "note": "(centres unmarked) [TCMDC-136463]", "% Inhibition": 12.7},
      {"smiles": "COc1ccc(Cn2c(Nc3cccc(C(F)(F)F)c3)nc3cc(C(=O)NCCN4CCCC4)cnc32)cc1Cl", "note": "[TCMDC-138555]", "% Inhibition": 60.89},
      {"smiles": "CCCc1cc2c3c(N)nc(N)nc3ccc2n1C(CC)CC", "note": "[TCMDC-137312]", "% Inhibition": 13.64},
      {"smiles": "CCOc1ccc(C(=O)Nc2cc3c(c(C(F)(F)F)c2)CCNC3)cc1Cl", "note": "[TCMDC-139751]", "% Inhibition": 25.29},
      {"smiles": "CCOc1cc(C(=O)N[C@@H](Cc2ccccc2)[C@H](O)CNCc2cccc(OC)c2)cc(N2CCCCS2(=O)=O)c1", "note": "[TCMDC-134521]", "% Inhibition": -19.61},
      {"smiles": "CCCCN(Cc1cc(Cl)c(OC)c(OC)c1)c1ccc(C(O)(C(F)(F)F)C(F)(F)F)cc1", "note": "[TCMDC-135446]", "% Inhibition": 54.26},
      {"smiles": "Cc1cc(CN2CCCC(OC(c3ccc(F)cc3)c3ccc(F)cc3)C2)ccc1O", "note": "(stereo not drawn) [TCMDC-136168]", "% Inhibition": 43.13},
      {"smiles": "CCc1ccc(Cc2cnc3nc(N)nc(N)c3c2C)cc1CC", "note": "[TCMDC-138054]", "% Inhibition": 77.27},
      {"smiles": "Cc1cccc2nc(-c3cccc(-c4ccc(CNCCCN5CCCC5=O)cc4)c3)[nH]c12.O=C(O)C(F)(F)F", "note": "[TCMDC-132753]", "% Inhibition": 7.956},
      {"smiles": "Cc1cccc(C(=O)NC(NC(=S)Nc2ccc([N+](=O)[O-])cc2)C(Cl)(Cl)Cl)c1", "note": "(centres unmarked) [TCMDC-124177]", "% Inhibition": 26.63},
      {"smiles": "COc1cc(Cc2cnc(N)nc2N)cc(OCc2cccc(C(=O)O)c2)c1OC", "note": "[TCMDC-137888]", "% Inhibition": -0.7108},
      {"smiles": "COc1ccc2nccc([C@@H](O)CN3CCC(NCCOc4cc(F)cc(F)c4)CC3)c2c1", "note": "[TCMDC-140510]", "% Inhibition": 10.94},
      {"smiles": "CC(C)(CNC(=O)/C=C/c1ccc(C(F)(F)F)cc1)CNc1cc(=O)c2ccccc2[nH]1", "note": "[TCMDC-139403]", "% Inhibition": -57.07},
      {"smiles": "S=C(NCCCCCN1CCC(c2c[nH]c3ccccc23)CC1)Nc1cccc(I)c1", "note": "[TCMDC-139203]", "% Inhibition": 89.1},
      {"smiles": "COc1ccc2ncc(F)c(CCN3CCC(NCc4cc(F)c5c(c4)OCCO5)CC3)c2n1", "note": "[TCMDC-135849]", "% Inhibition": 84.79}
    ]}
  ]
}
